A selection: hits, their analogues and other compounds. The true share with any hit is near 3.2%.
Pol III holo inh: inhibitors of bacterial DNA polymerase III holoenzyme; reconstituted DNA polymerase III holoenzyme replication, biochemical; 71,000 tested, 0.25% active; Potency, µM (doses to about 57.1 µM), without a hit: at the highest dose activity change, negative = inhibition; further: potency means the concentration at half of the fitted maximal effect; on the % scale 0 is the no-effect control and ±100 the full control effect
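Reconstituted *E. coli* holoenzyme (0.35 nM Pol III, 1 nM beta, 154 nM SSB, 2 nM primase) was preincubated with compound for 15 min at RT. Synthesis on 1.4 nM ssM13Gori ran 35 min, then was stopped with PicoGreen/EDTA and read as dsDNA fluorescence.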
TsaE inh: inhibitors of E. coli YjeE (TsaE). P0AF67. purified YjeE enzyme, qHTS inhibition assay. Potency, µM. 71,000 tested, 0.05% active. AID 605
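Fluorescence polarization of a BODIPY Texas Red–ADP probe (2 uM) bound to purified YjeE (10 uM) was read after 15 min room-temperature incubation with compounds. Loss of polarization marks inhibitors; ADP serves as titrated control.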
BRCT PPI green: blocks human BRCA1 BRCT binding to phosphopeptide, green readout; 75,000 tested, 0.05% active; P38398; Potency, µM (highest dose often 76.9 µM), inactives show at the top dose activity change, negative = inhibition, hits mostly inhibitors; AID 875; BRCA1 BRCT-phosphopeptide binding, green fluorescence polarization;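 further: potency means the concentration at half of the fitted maximal effect; plate controls were peptide without protein for full effect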
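Fluorescence polarization: His-tagged BRCT (~35 kDa BRCA1 C-terminus, 250 nM) bound to 100 nM fluorescein-labeled phosphorylated 10-aa BACH1 peptide, pH 7.3 phosphate buffer with DTT and Tween 20. Compounds incubated 12 min at room temperature; inhibition read as lowered polarization.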
TSHR agonist: activates the human thyroid stimulating hormone receptor; HEK293-CNG-TSHR cells (CNG channel as cAMP sensor), membrane potential dye, cAMP; Potency, µM (doses to about 57.1 µM), inactives show top-dose activation, usual class: activators; 73,000 tested, 0.48% active; AID 926; active means well fitted activation curve with a large enough effect in the main read-out, with a control signal flat, not every such curve was filed as active; inconclusive means small, poorly fitted or top-dose-only effect, or a change in a side signal; inactive means no such curve, though single readings can be large or run the other way; % of control where 0% means no effect;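 further: the control signal comes from parental cells without the receptor; potency means the concentration at half of the fitted maximal effect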
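HEK 293 cells stably expressing TSHR and a modified CNG channel, with CNG-only parental cells as counterscreen, were preloaded 60 min at room temperature with membrane potential dye containing 100 uM RO 20-1724. Compound exposure was 30 min, and depolarization was read as fluorescence at 590 nm.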
BRCT PPI red: disrupts BRCA1 BRCT binding to phosphoprotein, red fluorophore readout; P38398; BRCT-phosphopeptide binding, red fluorescence polarization; Potency, µM (series often up to 76.9 µM), for the others: at the top dose activity change, negative = inhibition, most hits filed as inhibitors; 75,000 tested, 0.03% active; AID 892; further: on the % scale 0 is the no-effect control and ±100 the full control effect
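Rhodamine-labelled pBACH1 10-mer (100 nM) bound to BRCT domain (100 nM) at pH 7.3; compounds incubated 12 min room temperature, polarization read. Free peptide defines full inhibition; unlabelled decapeptide titrated as control.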
HEK293 cAMP ctrl: parental HEK293 cAMP activation (counter-screen) | Potency, µM (titrated, usually from 57.1 µM), for the others: top-dose activation, actives largely listed as activators | 73,000 tested, 2.5% active | parental HEK293 CNG cAMP sensor, membrane potential fluorescence | AID 938; further: potency means the concentration at half of the fitted maximal effect; % of control where 0% means no effect; nearly all actives have a fitted effect of over 55% in size
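Parental HEK 293 cells stably expressing a modified CNG channel (no TSHR) report cAMP rise as membrane depolarization. Membrane potential dye with 100 uM RO 20-1724 was loaded for 60 min at room temperature, then compound added for 30 min; fluorescence read at 590 nm.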
Active calls of the source: *; [ ] = remark or other dose. Unless noted, the call rests on the fitted dose curve; in most records, active means well fitted curve in the direction sought with a large enough effect; inconclusive means small, poorly fitted or top-dose-only effect, or another doubt; inactive means no such curve, though single readings can be large; an effect the other way counts as inactive or inconclusive.

Screening CCOC(=O)c1cnc(-n2nc(C)cc2C)nc1Nc1cccc(C(=O)O)c1 returned Pol III holo inh -8.6%, TsaE inh inactive, BRCT PPI green -2.7%, TSHR agonist 25.1µM*, BRCT PPI red 0.4% and HEK293 cAMP ctrl 13.1%.
O=c1ccc2cc3ccoc3cc2o1 was read as Pol III holo inh -6.5%, TsaE inh inactive, BRCT PPI green 1.9%, TSHR agonist -0.7%, BRCT PPI red 0.4% and HEK293 cAMP ctrl 2.4%.
O=C(Nc1cc(C(F)(F)F)ccc1N1CCCCC1)c1ccco1 was read as Pol III holo inh 6.5%, TsaE inh inactive, BRCT PPI green -0.9%, TSHR agonist inconclusive, BRCT PPI red -0.1% and HEK293 cAMP ctrl inconclusive.
Screening Cc1nnc(N(C)C(=O)Cc2ccc3c(c2)OCO3)s1 returned Pol III holo inh -3.7%, TsaE inh inactive, BRCT PPI green -0.1%, TSHR agonist inconclusive, BRCT PPI red 0.8% and HEK293 cAMP ctrl inconclusive.
Screening COc1ccc(/C=N/n2c(SC)nnc2-c2ccccc2)c(OC)c1OC returned Pol III holo inh -0.4%, TsaE inh inactive, BRCT PPI green 12.7%, TSHR agonist inconclusive, BRCT PPI red -2.9% and HEK293 cAMP ctrl inconclusive.
For COC(=O)c1cc(CSc2nnc(-c3ccccc3)c(-c3ccccc3)n2)oc1C the results were Pol III holo inh -3.1%, TsaE inh inactive, BRCT PPI green 2.0%, TSHR agonist 4.9%, BRCT PPI red 0.0% and HEK293 cAMP ctrl 19.6%.
Screening Cc1c(C(=O)Nc2ccncc2)sc2nc(-c3ccccc3)cn12 returned Pol III holo inh -14.8%, TsaE inh inactive, BRCT PPI green -6.9%, TSHR agonist inconclusive, BRCT PPI red 1.5% and HEK293 cAMP ctrl inconclusive.
Cc1onc(-c2ccccc2Cl)c1C(=O)Nc1ccc(OCC(=O)N2CCOCC2)cc1 was read as Pol III holo inh 2.7%[11.4 µM], TsaE inh inactive, BRCT PPI green -0.4%, TSHR agonist inconclusive, BRCT PPI red 0.7% and HEK293 cAMP ctrl 3.98µM*.
c1ccc(-n2cccc2CNC2CCCCC2)cc1 was read as Pol III holo inh -0.4%, TsaE inh inactive, BRCT PPI green -1.3%, TSHR agonist inconclusive, BRCT PPI red -1.5% and HEK293 cAMP ctrl 25.1µM*.
For CCc1ccc(-c2cn(-c3nc(C)cc(C)n3)c(=N)o2)cc1 the results were Pol III holo inh -5.1%, TsaE inh inactive, BRCT PPI green 0.2%, TSHR agonist inconclusive, BRCT PPI red 0.6% and HEK293 cAMP ctrl 25.1µM*.
`COC(=O)c1ccccc1NC(=O)CN1CCC(n2nnc3cc(F)ccc32)CC1` gave Pol III holo inh 1.7%, TsaE inh inactive, BRCT PPI green -1.6%, TSHR agonist inconclusive, BRCT PPI red -2.1% and HEK293 cAMP ctrl 25.1µM*.
Screening CCOc1ccc(C2C=C(c3ccc(C)cc3)Nc3ncnn32)cc1 (configuration not stated) returned Pol III holo inh -2.7%, TsaE inh inactive, BRCT PPI green 2.6%, TSHR agonist inconclusive, BRCT PPI red -2.4% and HEK293 cAMP ctrl 20µM*.
`O=C(CN1CCC(n2nnc3cc(F)ccc32)CC1)Nc1ccccc1N1CCOCC1` gave Pol III holo inh -5.5%, TsaE inh inactive, BRCT PPI green 0.6%, TSHR agonist 2.2%, BRCT PPI red -0.2% and HEK293 cAMP ctrl 6.2%.
COc1cccc(-c2noc(C3CCCN(C(=O)Cc4ccccc4)C3)n2)c1 (configuration not stated) was read as Pol III holo inh 1.6%, TsaE inh inactive, BRCT PPI green 3.5%, TSHR agonist inconclusive, BRCT PPI red -0.9% and HEK293 cAMP ctrl inconclusive.
`Cc1cccc(C)c1NC(=O)C(c1cccs1)N(Cc1ccco1)C(=O)Cn1nnc2ccccc21` (configuration not stated) gave Pol III holo inh -3.3%, TsaE inh inactive, BRCT PPI green -0.9%, TSHR agonist inconclusive, BRCT PPI red -0.1% and HEK293 cAMP ctrl 15.8µM*.
`COc1ccc(-c2noc(C3CCCN(C(=O)CCc4ccccc4)C3)n2)cc1` (configuration not stated) gave Pol III holo inh -2.5%, TsaE inh inactive, BRCT PPI green 0.7%, TSHR agonist inconclusive, BRCT PPI red 1.0% and HEK293 cAMP ctrl 25.1µM*.
`CCC(c1nnnn1Cc1cccs1)N1CCN(C2CCCC2)CC1` (configuration not stated) gave Pol III holo inh 2.5%, TsaE inh inactive, BRCT PPI green 1.7%, TSHR agonist inconclusive, BRCT PPI red -1.2% and HEK293 cAMP ctrl 5.01µM*.
COc1ccc(-n2c(COc3ccccc3)nnc2SCC(N)=O)cc1 was read as Pol III holo inh -4.1%, TsaE inh inactive, BRCT PPI green -5.9%, TSHR agonist 8.7%, BRCT PPI red -0.4% and HEK293 cAMP ctrl 6.7%.
For CN(C)c1ncc2ncc(=O)n(CCc3ccccc3)c2n1 the results were Pol III holo inh -13.3%, TsaE inh inactive, BRCT PPI green -1.3%, TSHR agonist inconclusive, BRCT PPI red 1.5% and HEK293 cAMP ctrl 12.6µM*.
Screening CCCOc1ccc(C2C(C(=O)OC)=CN(CCOC)C=C2C(=O)OC)cc1 returned Pol III holo inh -1.7%, TsaE inh inactive, BRCT PPI green 0.3%, TSHR agonist inconclusive, BRCT PPI red -1.2% and HEK293 cAMP ctrl 25.1µM*.
CCC(c1nnnn1C1CCCCC1)N1CCN(C2CCCC2)CC1 (configuration not stated) was read as Pol III holo inh -7.8%, TsaE inh inactive, BRCT PPI green -0.7%, TSHR agonist inconclusive, BRCT PPI red -1.2% and HEK293 cAMP ctrl 5.01µM*.
For O=C1CSC(c2cn(-c3ccccc3)nc2-c2cc3ccccc3oc2=O)N1Cc1ccco1 (configuration not stated) the results were Pol III holo inh -4.8%, TsaE inh inactive, BRCT PPI green 0.8%, BRCT PPI red 0.7% and HEK293 cAMP ctrl 28.9%.
Cc1ccc(C)c(Cn2cnc3c(nnn3-c3ccc(F)cc3)c2=O)c1 was read as Pol III holo inh 2.2%, TsaE inh inactive, BRCT PPI green -1.4%, TSHR agonist inconclusive, BRCT PPI red -0.3% and HEK293 cAMP ctrl 1µM*.
For CC1(C(=O)NCc2cc(F)cc(C(F)(F)F)c2)C=CC2(CCCCC2)N1C(=O)c1ccccc1 (configuration not stated) the results were Pol III holo inh -0.7%, TsaE inh inactive, BRCT PPI green -0.1%, TSHR agonist 15.2%, BRCT PPI red -1.2% and HEK293 cAMP ctrl 17.1%.

Assay outcomes (PubChem BioAssay)
